# Data reported in PubChem BioAssay AID588689 (Southern Research Specialized Biocontainment Screening …, 2011).
# About 1,000 (0.29%) of roughly 340,000 compounds were called active. Cut-off read from the data, not from the text of the source: inconclusive = inhibition above about 29% without an active follow-up result; inactive = below that. The list is a sample of the results. Potency and affinity values are given separately.
# Biological target: Genome polyprotein (Dengue virus type 2 (strain 16681-PDK53)) (UniProt P29991)
# Sequence (P29991 whole entry, looked up): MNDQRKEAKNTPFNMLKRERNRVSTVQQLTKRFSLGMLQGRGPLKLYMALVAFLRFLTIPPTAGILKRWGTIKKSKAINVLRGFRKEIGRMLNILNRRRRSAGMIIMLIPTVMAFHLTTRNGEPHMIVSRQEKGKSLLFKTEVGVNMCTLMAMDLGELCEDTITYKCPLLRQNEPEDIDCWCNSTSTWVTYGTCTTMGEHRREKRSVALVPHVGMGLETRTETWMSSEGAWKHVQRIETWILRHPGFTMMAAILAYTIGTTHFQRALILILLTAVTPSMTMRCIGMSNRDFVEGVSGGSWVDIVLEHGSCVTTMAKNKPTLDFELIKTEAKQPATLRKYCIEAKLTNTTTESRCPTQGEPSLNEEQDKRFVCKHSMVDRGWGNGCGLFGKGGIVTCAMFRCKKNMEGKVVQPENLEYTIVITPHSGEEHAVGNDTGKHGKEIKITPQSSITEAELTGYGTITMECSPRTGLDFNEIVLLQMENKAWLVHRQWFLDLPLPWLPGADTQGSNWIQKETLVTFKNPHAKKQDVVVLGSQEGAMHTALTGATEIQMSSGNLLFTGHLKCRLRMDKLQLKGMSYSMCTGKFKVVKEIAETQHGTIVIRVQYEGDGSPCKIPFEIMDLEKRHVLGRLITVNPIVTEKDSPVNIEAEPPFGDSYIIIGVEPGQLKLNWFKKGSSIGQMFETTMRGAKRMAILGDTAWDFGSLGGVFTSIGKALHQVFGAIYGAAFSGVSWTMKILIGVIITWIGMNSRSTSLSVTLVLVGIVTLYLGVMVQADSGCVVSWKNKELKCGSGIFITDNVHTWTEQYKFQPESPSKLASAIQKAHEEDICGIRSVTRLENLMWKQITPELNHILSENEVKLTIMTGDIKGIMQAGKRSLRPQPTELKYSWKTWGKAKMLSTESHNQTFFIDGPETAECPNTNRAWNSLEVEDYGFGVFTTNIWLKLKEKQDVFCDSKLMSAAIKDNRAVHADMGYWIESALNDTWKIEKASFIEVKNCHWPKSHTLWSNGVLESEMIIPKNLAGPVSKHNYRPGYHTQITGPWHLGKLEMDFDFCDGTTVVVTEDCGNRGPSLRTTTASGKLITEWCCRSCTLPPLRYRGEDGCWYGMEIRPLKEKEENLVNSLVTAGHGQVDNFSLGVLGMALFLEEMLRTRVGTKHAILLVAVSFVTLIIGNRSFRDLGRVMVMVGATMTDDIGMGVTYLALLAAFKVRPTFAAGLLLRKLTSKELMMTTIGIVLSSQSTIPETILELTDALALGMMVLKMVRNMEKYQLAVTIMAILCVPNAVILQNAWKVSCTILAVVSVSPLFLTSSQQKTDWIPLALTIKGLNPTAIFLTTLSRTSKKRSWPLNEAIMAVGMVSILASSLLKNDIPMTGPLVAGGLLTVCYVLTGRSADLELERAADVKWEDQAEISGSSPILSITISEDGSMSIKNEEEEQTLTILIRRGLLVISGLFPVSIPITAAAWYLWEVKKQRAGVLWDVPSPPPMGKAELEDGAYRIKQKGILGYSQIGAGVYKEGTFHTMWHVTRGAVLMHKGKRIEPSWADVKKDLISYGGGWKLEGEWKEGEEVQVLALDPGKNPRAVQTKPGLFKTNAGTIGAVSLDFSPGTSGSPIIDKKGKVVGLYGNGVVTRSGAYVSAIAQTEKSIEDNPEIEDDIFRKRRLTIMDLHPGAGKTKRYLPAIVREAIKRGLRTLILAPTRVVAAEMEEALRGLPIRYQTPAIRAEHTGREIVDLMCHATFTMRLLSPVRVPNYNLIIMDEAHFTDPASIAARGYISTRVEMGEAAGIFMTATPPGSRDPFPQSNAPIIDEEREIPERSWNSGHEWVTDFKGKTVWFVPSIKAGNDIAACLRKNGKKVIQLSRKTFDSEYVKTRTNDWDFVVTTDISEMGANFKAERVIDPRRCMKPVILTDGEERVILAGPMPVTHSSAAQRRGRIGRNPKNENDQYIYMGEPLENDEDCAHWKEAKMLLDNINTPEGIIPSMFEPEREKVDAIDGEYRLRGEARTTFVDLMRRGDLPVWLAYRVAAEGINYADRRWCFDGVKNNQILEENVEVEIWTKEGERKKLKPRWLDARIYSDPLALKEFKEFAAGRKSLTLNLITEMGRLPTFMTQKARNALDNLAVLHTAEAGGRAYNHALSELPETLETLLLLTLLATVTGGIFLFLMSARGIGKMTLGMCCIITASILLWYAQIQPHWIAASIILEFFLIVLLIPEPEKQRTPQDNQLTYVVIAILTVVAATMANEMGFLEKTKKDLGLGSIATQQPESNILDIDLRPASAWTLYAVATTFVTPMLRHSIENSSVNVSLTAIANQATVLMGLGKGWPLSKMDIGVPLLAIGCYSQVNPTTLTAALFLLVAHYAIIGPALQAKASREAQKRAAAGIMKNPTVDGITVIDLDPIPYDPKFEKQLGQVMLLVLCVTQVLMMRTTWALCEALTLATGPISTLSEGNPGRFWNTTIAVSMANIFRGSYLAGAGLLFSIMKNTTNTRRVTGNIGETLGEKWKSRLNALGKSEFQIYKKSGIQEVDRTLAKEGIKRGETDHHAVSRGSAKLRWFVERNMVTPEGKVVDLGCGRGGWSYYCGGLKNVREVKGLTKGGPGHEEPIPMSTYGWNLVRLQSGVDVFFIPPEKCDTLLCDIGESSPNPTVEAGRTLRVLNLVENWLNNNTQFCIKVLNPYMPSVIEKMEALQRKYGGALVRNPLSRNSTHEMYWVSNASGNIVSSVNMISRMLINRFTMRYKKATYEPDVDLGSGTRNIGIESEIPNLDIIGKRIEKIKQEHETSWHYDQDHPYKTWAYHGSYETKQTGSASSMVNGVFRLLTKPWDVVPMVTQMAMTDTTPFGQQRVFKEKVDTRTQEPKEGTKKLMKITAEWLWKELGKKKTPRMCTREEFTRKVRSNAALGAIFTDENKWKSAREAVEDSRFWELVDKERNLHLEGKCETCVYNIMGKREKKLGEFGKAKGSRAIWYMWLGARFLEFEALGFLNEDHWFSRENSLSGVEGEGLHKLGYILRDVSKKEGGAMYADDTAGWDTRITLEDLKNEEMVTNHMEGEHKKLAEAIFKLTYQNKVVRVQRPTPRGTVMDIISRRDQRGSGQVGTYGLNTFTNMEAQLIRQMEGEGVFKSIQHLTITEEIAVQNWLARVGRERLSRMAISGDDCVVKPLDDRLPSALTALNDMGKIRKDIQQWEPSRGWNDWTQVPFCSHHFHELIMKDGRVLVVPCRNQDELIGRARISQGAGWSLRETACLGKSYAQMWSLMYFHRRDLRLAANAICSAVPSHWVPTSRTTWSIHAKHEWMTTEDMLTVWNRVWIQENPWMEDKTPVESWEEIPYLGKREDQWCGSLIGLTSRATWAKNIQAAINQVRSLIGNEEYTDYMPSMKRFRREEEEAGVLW
# Experiment: flavivirus cap methylation enzyme inhibition – biochemical, confirmation dose response, primary screen (AID 588689)
# Conditions: Dengue-2 NS5 methyltransferase capping enzyme assay, at 25 µM, stronger effect = higher value
# [1] = measured here: pilot screen replicate inhibition
SMILES,inhibition,inhibition [1] [%]
COc1cc(O)c(NC(C)=O)c2nonc12,15% (inactive),–
CCOc1cc(Cl)c(NC(C)=O)cc1OCC,-5.19% (inactive),–
CC(C)(C)OC(=O)N1CCN(C(=O)c2[nH]cnc2C(=O)Nc2cccc(Cl)c2)CC1,-10.3% (inactive),–
O=CN1CCN(C(=S)NC(=O)c2ccc(Cl)cc2)CC1,-3.86% (inactive),–
CC(C)CN1C(=O)/C(=C/c2cccs2)NC1=S,4.84% (inactive),–
O=C1NN(c2ccc(F)cc2)C(=O)/C1=C/c1cccs1,8.53% (inactive),–
C=CCN1C(=O)/C(=C\c2cccs2)C(C(=O)OC)=C1C,-4.71% (inactive),–
COC(=O)C1=C(C)NC(=O)/C1=C\c1cccs1,2.73% (inactive),–
COc1ccc(NS(=O)(=O)c2cccc(C(=O)NCC3(N(C)C)CCCCC3)c2)cc1,-10.1% (inactive),–
COCCNC(=O)c1ccc2c(=O)n(Cc3ccco3)c(SCC(=O)Nc3ccc(OC)cc3OC)nc2c1,-3.55% (inactive),–
COc1ccccc1N1CCN(S(=O)(=O)c2ccc3nc(-c4ccccc4)[nH]c3c2)CC1,1.09% (inactive),–
O=C(NN=C1CCCC1)C(=O)Nc1cccc(C(F)(F)F)c1,-3.35% (inactive),–
O=C(CSc1nc2c(c(=O)[nH]1)CCC2)Nc1cccc(Cl)c1,-8.06% (inactive),–
O=C(O)CSc1c2c(nc3cc(C(=O)Nc4cccc(C(F)(F)F)c4)ccc13)CCC2,2.95% (inactive),–
O=c1c2c(nc3cc(-c4cccc(Cl)c4)[nH]n13)CCCC2,1.45% (inactive),–
Cc1ccc(S(=O)(=O)/N=C(\Nc2cccc(C)c2)Nc2nc(C)cc(C)n2)cc1,-1.83% (inactive),–
N#Cc1c(Nc2ccccc2)sc(C(=O)C2CC2)c1N,-8.93% (inactive),–
CCN(CC)CCNC(C(=O)Nc1ccc([N+](=O)[O-])cc1Br)c1ccccc1 (stereo not drawn),3.24% (inactive),–
Cc1cccc(N=Nc2cnc(N)s2)c1,0.79% (inactive),–
COc1cc(C(=O)O)ccc1Cl,-1.59% (inactive),–
CC(Oc1ccc2c(-c3ccccc3)cc(=O)oc2c1)C(=O)NCCCn1ccnc1 (stereo not drawn),2.17% (inactive),–
CCC(=O)NC1=C(Nc2ccc(N)cc2)C(=O)c2ccccc2C1=O,7.83% (inactive),–
CCC(=O)Nc1c(C)cc(C)cc1Cl,-1.67% (inactive),–
CC(C)NC1=C(Cl)C(=O)c2ccccc2C1=O,-0.68% (inactive),–

SMILES,inhibition,inhibition [1] [%]
CCCC(=O)Nc1ccccc1NC(=O)CCC,0% (inactive),–
O=C(NCCc1ccccc1)c1nc(CS(=O)(=O)c2ccc(Cl)cc2)no1,-1.81% (inactive),–
CCCCCC1CC(CC(=O)NC(=S)Nc2ccccc2Cl)C(=O)O1 (stereo not drawn),-4.68% (inactive),–
Nc1c(C(=O)O)ccc2c1C(=O)c1ccccc1C2=O,24.7% (inactive),–
CN(C)S(=O)(=O)c1cccc2c1C(=O)c1ccccc1C2=O,-1.92% (inactive),–
CC1(Cc2cn(CCC#N)c3ccccc23)OCCO1,6.35% (inactive),–
CC1(C)CC(=O)C(C(c2cccc([N+](=O)[O-])c2)C2C(=O)CC(C)(C)CC2=O)C(=O)C1,0% (inactive),–
CCOC(=O)c1cc(CC)sc1/N=C/C1C(=O)CC(C)(C)CC1=O,-17.9% (inactive),–
CC1(C)CC(=O)C(C(=O)Cc2ccccc2[N+](=O)[O-])C(=O)C1,-1.48% (inactive),–
C/[N+]([O-])=C\C1C(=O)CC(C)(C)CC1=O,-2.92% (inactive),–
Cc1ccc2nc(SCn3nnc4ccccc4c3=O)[nH]c2c1,-4.53% (inactive),–
COc1ccc(OCCCC(=O)ON=C(N)c2ccccc2Cl)cc1,1.1% (inactive),–
CN(CCc1ccccc1)C(=O)c1ccc(NC(=O)Cc2ccc(NC(=O)C3CCCN(C(=O)C4CCC4)C3)cc2)cc1 (stereo not drawn),0% (inactive),0.92
COC(=O)c1ccc(NC(=O)CSc2nnc(COc3c(C)cccc3C)o2)cc1,-9.55% (inactive),–
CC1CCC(O)(C(C(=O)O)c2ccccc2)CC1 (stereo not drawn),-8.55% (inactive),–
CC1CC(=O)c2cc(-c3ccccc3)oc2C1 (stereo not drawn),5.14% (inactive),–
COc1cc(NC(=O)CSc2ccc(-c3ccccn3)nn2)cc(OC)c1,0% (inactive),–
O=C(NNC1CC(=O)N(c2cccc(Cl)c2)C1=O)c1cccs1 (stereo not drawn),3.87% (inactive),–
O=C1CSC(=Nc2ccc(O)cc2)N1c1ccc(O)cc1,-5.52% (inactive),–
O=C1CSC(=Nc2ccc(O)cc2)N1,-4.89% (inactive),–
CN(C(=O)CC1C(=O)NCCN1Cc1ccccc1C(F)(F)F)C1CCOCC1 (stereo not drawn),0.91% (inactive),–
O=C(NCCCN1CCCC1)C1CCN(C(=O)c2cc3sccc3n2Cc2ccc(F)cc2)CC1,-2.07% (inactive),–
CC(/C=C/c1ccco1)=N\NC(=O)COc1ccc(C)c(C)c1,-10.9% (inactive),–
CC(=O)Nc1ccc(/C(N=Nc2ccccc2)=N/N=C(N)N)cc1,7.72% (inactive),–

SMILES,inhibition,inhibition [1] [%]
O=C(O)c1cccc(N/N=C(\N=Nc2ccccc2)c2ccccc2)c1,12.7% (inactive),–
CCCCn1c(SCC2CCCO2)nc2cc(S(N)(=O)=O)ccc21 (stereo not drawn),-11.1% (inactive),–
CC1CCN(S(=O)(=O)c2ccc(C(=O)Nc3nnc(C4CC4)o3)cc2)CC1,-8.7% (inactive),–
COc1cc(NC(=O)CN2CC(c3ccccc3)CC2=O)cc(OC)c1 (stereo not drawn),0.73% (inactive),–
CCn1cc(Br)c(C(=O)N2CCN(c3ccccc3)CC2)n1,-5.15% (inactive),–
COc1ccc(C(C#N)=C2C=C(Cl)C(=NO)C=C2Cl)cc1,27.6% (inactive),–
N#CC(=C1C=C(Br)C(=NO)C=C1Cl)c1cccc2ccccc12,24.1% (inactive),–
Cc1cc(C)cc(NC(=O)CS(=O)(=O)c2cccc3nsnc23)c1,-0.79% (inactive),–
Cc1ccc(NS(=O)(=O)Cc2ccccc2)cc1Cl,-1.36% (inactive),–
CCC1CCCCN1S(=O)(=O)c1ccc2c(c1)CCN2C(C)=O (stereo not drawn),-10.9% (inactive),–
CC(=O)c1ccc(-n2c(=O)[nH]c(=O)c3c(N)c(C(=O)c4ccc(Cl)cc4)sc32)cc1,-6.85% (inactive),–
CC(C)(C)OC(=O)C[C@@H]1C/C=C\C[C@@H](CC(=O)N(CCO)Cc2ccccc2)C(=O)N2CCC[C@H]2COC1=O,-2.31% (inactive),-4.54
CC1=NN(c2ccc(C)cc2C)C(=O)C1C(c1cccc(O)c1)C1C(=O)N(c2ccc(C)cc2C)N=C1C (stereo not drawn),26.6% (inactive),–
CC1=NN(c2ccc(C)cc2C)C(=O)C1C(c1ccccc1O)C1C(=O)N(c2ccc(C)cc2C)N=C1C (stereo not drawn),15.6% (inactive),–
CCc1ccc(OCC(O)CNC(C)(C)C)cc1 (stereo not drawn),-2.07% (inactive),–
Clc1ccc(/C=C/c2nc3ccccc3[nH]2)c(Cl)c1,3.38% (inactive),-0.3
CCOc1ccc(/C=C/c2c([N+](=O)[O-])c(=O)n(C)c(=O)n2C)cc1,0.74% (inactive),–
Clc1ccc(C=Cc2ccccn2)c(Cl)c1,3.5% (inactive),–
O=[N+]([O-])c1cccc(/C=C/c2ccncc2)c1,2.32% (inactive),–
O=c1[nH]c(/C=C\c2cccc(Cl)c2)nc(O)c1[N+](=O)[O-],15.9% (inactive),–
CCOc1ccc(/C=C\c2nc(O)c([N+](=O)[O-])c(=O)[nH]2)cc1OCC,-0.66% (inactive),–
O=[N+]([O-])c1cccc(/C=C/c2nc[nH]c2[N+](=O)[O-])c1,-14.1% (inactive),–
Cn1c(/C=C/c2ccc(Cl)cc2Cl)c([N+](=O)[O-])c(=O)n(C)c1=O,2.64% (inactive),–
O=[N+]([O-])c1cccc(C=NN2CCCCCC2)c1,-2.33% (inactive),–

SMILES,inhibition,inhibition [1] [%]
O=c1cc(O)c2sc3nc4c(c(C(F)(F)F)c3c2[nH]1)CCCCC4,0.88% (inactive),–
Cc1cc(-c2csc(Nc3ccccn3)n2)ccc1F,-8.87% (inactive),–
O=C(NCCCn1ccnc1)c1cccc(S(=O)(=O)Nc2ccccc2F)c1,-2.82% (inactive),–
COc1cccc(N=C2SC(CC(=O)Nc3ccccc3)C(=O)N2Cc2ccccn2)c1 (stereo not drawn),-4.38% (inactive),–
COc1ccc(-c2c(-c3cc(OC)cc(OC)c3)n(C)c3ccc(-c4ccc(OC)cc4F)cc23)cc1,-1.04% (inactive),–
Cc1nc(SCC(=O)N2c3ccccc3Sc3ccccc32)n[nH]1,-1.38% (inactive),–
O=C(CSc1nnc(-c2ccccc2)n1-c1ccccc1)N1c2ccccc2Sc2ccccc21,-3.27% (inactive),–
COCCCNCC(O)COc1cccc2[nH]c(C)cc12 (stereo not drawn),3.64% (inactive),–
CC1(C)CC(CC(=O)O)(c2ccccc2)CCO1 (stereo not drawn),-6.14% (inactive),–
C=CCNC(=O)c1ccc(OC)cc1,-4.57% (inactive),–
Cc1ccc(S(=O)(=O)Oc2ccccc2/C=N/O)cc1,-1.81% (inactive),–
O=C1NC(=O)C(=Cc2ccccc2)N1,-3.98% (inactive),–
O=c1cc(Cl)c(-c2ccccc2)n[nH]1,-1.61% (inactive),–
O/N=C\c1ccccc1Oc1ccc(F)cc1,-8.72% (inactive),–
Cc1ccc(S(=O)(=O)Oc2ccccc2/C=N/NC(N)=S)cc1,-0.7% (inactive),–
Cc1ccc(S(=O)(=O)Oc2ccccc2/C=C2/SC(=O)NC2=O)cc1,6.22% (inactive),–
Cc1ccc(S(=O)(=O)Oc2ccccc2/C=C2\SC(=O)NC2=O)cc1,12.8% (inactive),–
O=C(O)/C=C\c1ccccc1Oc1ccc(F)cc1,-0.72% (inactive),–
COc1ccc(NS(=O)(=O)c2cc(NC(=O)C3CC3)ccc2N2CCOCC2)cc1,0% (inactive),–
Cn1cnc([N+](=O)[O-])c1SCC(=O)NN,1.55% (inactive),–
COc1ccc([N+](=O)[O-])cc1N(CC(=O)NC1CCCCC1)S(C)(=O)=O,1.47% (inactive),–
COc1cccc(CN2CC(C(=O)NCCOc3ccccc3F)CCC2=O)c1 (stereo not drawn),-4.36% (inactive),–
O=C1Cc2cc(S(=O)(=O)N3CCNCC3)ccc2N1,0.77% (inactive),–
